Measurements reported in PubChem BioAssay (Tox21).
“And” between values parts separate entries of the source, which are not always exact repeats. Equal entries are not always repeated. The source holds several records for some structures; these can differ, active in one and inactive in another. The source made the active and inactive calls. Where a call stands in place of a potency, no number is given. Unless noted, calls follow the shape of the dose curve; as a rule, active = well fitted curve in the direction sought with a large enough effect in the repeat runs; inconclusive = weak or mixed curves; inactive = no such curve, though single readings can be large; an effect the other way counts as inactive or inconclusive.

How the values were obtained:
[1] = qHTS assay to identify small molecule antagonists of the glucocorticoid receptor (GR) signaling pathway - cell viability counter screen (AID 720693); also: nearly all actives have a fitted effect of over 55% in size
[2] = qHTS assay for identifying genotoxic compounds that show differential cytotoxicity against isogenic chicken DT40 cell lines with known DNA damage response pathways - Rev3 mutant cell line (AID 743014); also: nearly all actives have a fitted effect of over 55% in size; also: potency is read from the fitted curve at half-maximal effect
[3] = qHTS assay for identifying genotoxic compounds that show differential cytotoxicity against isogenic chicken DT40 cell lines with known DNA damage response pathways - Rad54/Ku70 mutant cell line (AID 743015); also: nearly all actives have a fitted effect of over 60% in size; also: potency is read from the fitted curve at half-maximal effect
[4] = qHTS assay to identify small molecule antagonists of the androgen receptor (AR) signaling pathway - cell viability counter screen (AID 743033; also: nearly all actives have a fitted effect of over 45% in size; also: potency is read from the fitted curve at half-maximal effect)
[5] = qHTS assay to identify small molecule antagonists of the androgen receptor (AR) signaling pathway using the MDA cell line - cell viability counter screen (AID 743041; also: nearly all actives have a fitted effect of over 45% in size)
How it was run: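 MDA-kb2 AR-luc human breast carcinoma cells (MMTV-luciferase, AR/GR responsive) were treated with compounds plus R1881 agonist for 16 h at 37 °C. Viability was read as CellTiter-Fluor fluorescence in the same wells as the reporter assay.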

[6] = qHTS assay to identify small molecule antagonists of the thyroid receptor (TR) signaling pathway - cell viability counter screen (AID 743064); also: nearly all actives have a fitted effect of over 50% in size; also: potency is read from the fitted curve at half-maximal effect
How it was run: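 In-well cytotoxicity read by CellTiter-Fluor (30 min, 37 C) following 23.5 h exposure of GH3 cells bearing a TRE-luciferase sensor. Compounds were added alongside 1 nM (final) T3 to drive TR transactivation.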

[7] = qHTS assay to identify small molecule antagonists of the thyroid receptor (TR) signaling pathway (AID 743065); also: nearly all actives have a fitted effect of over 55% in size; also: potency is read from the fitted curve at half-maximal effect
How it was run: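 GH3.TRE-Luc rat pituitary cells carrying two TR response elements driving luciferase were plated for 4 h, given compound plus 1 nM T3 (final), and incubated 23.5 h at 37 C. ONE-Glo luminescence measured reporter inhibition; CellTiter-Fluor fluorescence tracked cytotoxicity.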

[8] = tested on: thyroid hormone receptor (rat, GH3 cells); test: qHTS assay to identify small molecule agonists of the thyroid receptor (TR) signaling pathway (AID 743066; calls by dose curve; also: potency is read from the fitted curve at half-maximal effect)
[9] = qHTS assay to identify small molecule antagonists of the estrogen receptor alpha (ER-alpha) signaling pathway - cell viability counter screen (AID 743074; calls by dose curve; also: nearly all actives have a fitted effect of over 45% in size)
[10] = qHTS assay to identify small molecule antagonists of the estrogen receptor alpha (ER-alpha) signaling pathway using the BG1 cell line - cell viability counter screen (AID 743081);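 also: compound given together with 17beta-estradiol as the ER stimulus; series mostly up to about 70 µM; nearly all actives have a fitted effect of over 45% in size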
[11] = biological target: Aromatase (Homo sapiens) (UniProt P11511); test: qHTS assay to identify aromatase inhibitors (AID 743083); also: nearly all actives have a fitted effect of over 55% in size; also: potency is read from the fitted curve at half-maximal effect
Sequence of Aromatase (Homo sapiens) (P11511 whole entry, looked up): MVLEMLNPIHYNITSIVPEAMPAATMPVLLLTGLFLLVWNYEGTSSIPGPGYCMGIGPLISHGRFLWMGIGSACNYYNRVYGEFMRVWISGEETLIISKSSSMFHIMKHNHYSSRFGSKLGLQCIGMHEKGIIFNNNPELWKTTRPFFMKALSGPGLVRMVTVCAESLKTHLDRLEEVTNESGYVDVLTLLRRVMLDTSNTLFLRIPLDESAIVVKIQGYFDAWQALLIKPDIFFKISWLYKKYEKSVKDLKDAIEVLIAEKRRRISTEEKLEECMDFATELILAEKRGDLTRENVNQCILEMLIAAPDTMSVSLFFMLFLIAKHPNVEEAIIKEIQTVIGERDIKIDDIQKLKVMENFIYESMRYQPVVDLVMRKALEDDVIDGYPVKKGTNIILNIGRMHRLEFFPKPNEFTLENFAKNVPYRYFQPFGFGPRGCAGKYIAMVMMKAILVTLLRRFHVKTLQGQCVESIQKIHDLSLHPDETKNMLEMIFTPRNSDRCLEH

[12] = qHTS assay for identifying genotoxic compounds that show differential cytotoxicity against isogenic chicken DT40 cell lines with known DNA damage response pathways - wild type cell line (AID 743012); also: nearly all actives have a fitted effect of over 60% in size; also: potency is read from the fitted curve at half-maximal effect
How it was run: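 First, wild type DT40 cells were plated at 300 per well and equilibrated about 0.5 h at 37 C/5% CO2. Next, compounds in DMSO were added and exposure lasted 40 h. Finally, CellTiter-Glo was added for 30 min at room temperature and luminescence recorded.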

[13] = biological target: Estrogen receptor (Homo sapiens) (UniProt P03372); test: qHTS assay to identify small molecule antagonists of the estrogen receptor alpha (ER-alpha) signaling pathway (AID 743069; active = well fitted curve in the direction sought with a large enough effect in the signal ratio in the repeat runs, not every such curve was filed as active; inconclusive = weak or mixed curves, or effect the other way; inactive = no such curve, though single readings can be large or run the other way; the % refers to the signal ratio; also: potency is read from the fitted curve at half-maximal effect)
Sequence of Estrogen receptor (Homo sapiens) (P03372 whole entry, looked up): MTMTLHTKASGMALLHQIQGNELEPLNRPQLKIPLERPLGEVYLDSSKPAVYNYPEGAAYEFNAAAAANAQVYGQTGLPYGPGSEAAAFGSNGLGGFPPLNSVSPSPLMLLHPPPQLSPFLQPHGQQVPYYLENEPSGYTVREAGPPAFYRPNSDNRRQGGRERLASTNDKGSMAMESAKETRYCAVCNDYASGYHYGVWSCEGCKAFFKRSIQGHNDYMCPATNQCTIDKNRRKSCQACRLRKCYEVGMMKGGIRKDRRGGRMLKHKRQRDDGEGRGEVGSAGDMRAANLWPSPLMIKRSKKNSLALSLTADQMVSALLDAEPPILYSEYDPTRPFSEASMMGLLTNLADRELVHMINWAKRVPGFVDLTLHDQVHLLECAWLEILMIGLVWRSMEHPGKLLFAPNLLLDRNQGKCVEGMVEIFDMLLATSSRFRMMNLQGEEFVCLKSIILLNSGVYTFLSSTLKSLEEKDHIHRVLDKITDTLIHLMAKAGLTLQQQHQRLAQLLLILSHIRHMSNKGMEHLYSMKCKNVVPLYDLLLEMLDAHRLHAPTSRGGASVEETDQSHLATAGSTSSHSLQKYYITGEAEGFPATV
How it was run: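 HEK293 cells stably carrying an ER-alpha-UAS-bla beta-lactamase reporter were pre-cultured overnight in 2% charcoal-stripped FBS medium. Test compounds in DMSO were added together with 17beta-estradiol for 18 hr at 37C. Read-out was fluorescence after 2 hr with LiveBLAzer B/G FRET substrate at room temperature.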

[14] = biological target: Estrogen receptor (Homo sapiens) (UniProt P03372); test: qHTS assay to identify small molecule agonists of the estrogen receptor alpha (ER-alpha) signaling pathway (AID 743075; calls by dose curve; also: potency is read from the fitted curve at half-maximal effect)
[15] = biological target: Estrogen receptor (Homo sapiens) (UniProt P03372); test: qHTS assay to identify small molecule agonists of the estrogen receptor alpha (ER-alpha) signaling pathway using the BG1 cell line (AID 743079); also: nearly all actives have a fitted effect of over 20% in size; also: potency is read from the fitted curve at half-maximal effect
[16] = qHTS assay to identify small molecule antagonists of the estrogen receptor alpha (ER-alpha) signaling pathway using the BG1 cell line (AID 743080; calls by dose curve;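 also: BG1 cells stimulated with 17beta-estradiol alongside compound; nearly all actives have a fitted effect of over 25% in size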; also: potency is read from the fitted curve at half-maximal effect)
How it was run: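 Quantitative HTS on the Tox21 10K library: BG1 cells with endogenous ER-alpha and ERE-luciferase reporter, 17beta-estradiol stimulation, 21.5 h compound exposure, luminescence endpoint with parallel fluorescence cytotoxicity counter-read.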

[17] = biological target: Androgen receptor (Homo sapiens) (UniProt P10275); test: qHTS assay to identify small molecule agonists of the androgen receptor (AR) signaling pathway (AID 743036; active = well fitted activation curve with a large enough effect in the signal ratio in the repeat runs, with a control signal flat, not every such curve was filed as active; inconclusive = weak or mixed curves, or effect the other way; inactive = no such curve, though single readings can be large or run the other way; the % refers to the signal ratio)
Sequence of Androgen receptor (Homo sapiens) (P10275 whole entry, looked up): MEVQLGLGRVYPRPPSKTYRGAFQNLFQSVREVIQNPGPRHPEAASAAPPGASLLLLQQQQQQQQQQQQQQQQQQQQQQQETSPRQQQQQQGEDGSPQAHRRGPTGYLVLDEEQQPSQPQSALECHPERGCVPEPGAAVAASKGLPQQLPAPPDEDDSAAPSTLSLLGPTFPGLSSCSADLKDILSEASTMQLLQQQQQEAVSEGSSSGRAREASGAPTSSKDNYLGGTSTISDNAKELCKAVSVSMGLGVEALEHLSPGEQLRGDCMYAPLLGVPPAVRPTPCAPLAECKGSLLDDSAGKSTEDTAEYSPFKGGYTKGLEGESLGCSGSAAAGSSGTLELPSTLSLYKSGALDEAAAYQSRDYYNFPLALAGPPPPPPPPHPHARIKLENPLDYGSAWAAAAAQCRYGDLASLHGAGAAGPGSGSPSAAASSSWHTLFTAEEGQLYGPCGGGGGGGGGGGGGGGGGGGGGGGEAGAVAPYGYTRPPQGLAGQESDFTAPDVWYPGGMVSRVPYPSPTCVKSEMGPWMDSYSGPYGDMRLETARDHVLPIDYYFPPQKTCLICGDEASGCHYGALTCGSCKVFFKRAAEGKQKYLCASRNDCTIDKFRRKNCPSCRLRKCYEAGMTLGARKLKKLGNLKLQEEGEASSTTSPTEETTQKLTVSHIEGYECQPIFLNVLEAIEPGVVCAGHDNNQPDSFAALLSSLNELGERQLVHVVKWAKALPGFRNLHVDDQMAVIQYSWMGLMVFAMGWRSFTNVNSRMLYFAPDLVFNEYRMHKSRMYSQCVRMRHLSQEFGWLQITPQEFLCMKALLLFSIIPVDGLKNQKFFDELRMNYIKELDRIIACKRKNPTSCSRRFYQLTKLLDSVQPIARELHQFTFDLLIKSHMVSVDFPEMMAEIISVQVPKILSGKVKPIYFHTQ
How it was run: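 Activation was read as beta-lactamase FRET signal from LiveBLAzer B/G substrate, added for 2 h at room temperature. Before that, GeneBLAzer AR-UAS-bla GripTite (HEK293) cells had 16 h compound exposure at 37C.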

| SMILES | Potency [1] | Potency [2] | Potency [3] | Potency [4] | Potency [5] | Potency [6] | Potency [7] | Potency [8] | Potency [9] | Potency [10] | Potency [11] | Potency [12] | Potency [13] | Potency [14] | Potency [15] | Potency [16] | outcome [17] |
| --- | --- | --- | --- | --- | --- | --- | --- | --- | --- | --- | --- | --- | --- | --- | --- | --- | --- |
| CC(=O)c1ccccn1 | inactive | inactive | inactive | inactive | inactive | inactive | inactive | inactive | inactive | inactive | inactive | – | – | – | – | – | – |
| Cc1c(OCC(F)(F)F)ccnc1CS(=O)c1nc2ccccc2[nH]1 (stereo not given) | inactive | inactive and 54.5 µM (active) | – | inactive | inactive | inactive | – | – | inactive | inactive | inactive | inactive | – | – | – | – | – |
| O=C(/C=C/C=C/c1ccc2c(c1)OCO2)N1CCCCC1 | inactive | 61.3 µM (active) | 61.3 µM (active) | inactive | inactive | inactive | – | inactive | inactive | inactive | inactive | – | inactive | inactive | 1.37 µM (active) and 3.86 µM (active) | – | – |
| C#C[C@]1(O)CC[C@H]2[C@@H]3CCC4=Cc5oncc5C[C@]4(C)[C@H]3CC[C@@]21C | – | inactive and 24.3 µM (active) | 13.7 µM (active) | inactive and 38.9 µM (active) | inactive | inactive and 61.1 µM (active) | – | – | inactive | inactive | inactive | 9.69 µM (active) | 49 µM [inconclusive] (active) | 3.38 µM [inconclusive] (active) and 6.17 µM [activator] (active) | 668 nM (active) and 969 nM (active) | inactive and 61.1 µM (active) | – |
| CC(C)=CCC/C(C)=C\CO | inactive | inactive and 61.1 µM (active) | inactive | inactive | inactive | inactive | inactive | 24.5 µM (active) and inactive | inactive | inactive | – | – | – | – | – | – | inactive |
| CN(C)CCC=C1c2ccccc2CCc2ccccc21 | inactive | 13.3 µM (active) and 30.6 µM (active) | 13.3 µM (active) and 54.5 µM (active) | inactive | – | 23.7 µM (active) and 5.45 µM (active) and 24.3 µM (active) | 26.6 µM (active) and 24.3 µM (active) and 21.7 µM (active) | inactive | – | inactive | inactive | 9.44 µM (active) and 54.5 µM (active) | 54.9 µM [inconclusive] (active) | inactive | inactive | – | – |
| CC1=CC2C3CC(C=C3C)C2C1 (stereo not given) | inactive | inactive and 54.5 µM (active) | inactive and 30.6 µM (active) | inactive | inactive | inactive | inactive | inactive | inactive | inactive | inactive | – | inactive | inactive | inactive | inactive | – |
| CN(C)C(=N)N=C(N)N | inactive | – | – | inactive | inactive | inactive | inactive | inactive | inactive | inactive | – | – | – | – | – | – | – |
| COc1ccccc1/C=C/C=O | inactive | 62.8 µM (active) | 31.4 µM (active) and 54.5 µM (active) | inactive | inactive | 55.9 µM (active) | 62.8 µM (active) | inactive | inactive | inactive | inactive | – | inactive | inactive | inactive | inactive | – |
| O=C(OCc1ccccc1)c1ccccc1O | inactive | – | – | inactive | inactive | inactive | inactive | inactive | inactive | inactive | inactive | – | inactive | inactive | 24.3 µM (active) | inactive | – |
| c1cc(N(CC2CO2)CC2CO2)ccc1OCC1CO1 (stereo not given) | – | 10.9 nM (active) and 12.2 nM (active) | 770 nM (active) and 273 nM (active) | inactive | inactive | 19.4 µM (active) and 27.3 µM (active) | 4.86 µM (active) and 3.86 µM (active) | inactive | inactive | inactive | 24.4 µM (active) and 54.5 µM (active) | 687 nM (active) and 306 nM (active) | – | inactive | inactive | – | – |
| CC(C)Oc1ccc2c(=O)c(-c3ccccc3)coc2c1 | inactive | 4.22 µM (active) | 9.44 µM (active) | inactive | inactive | – | – | – | – | inactive | inactive | 6.68 µM (active) | – | – | – | – | – |
| Nc1ccc(Nc2ccccc2)cc1 | inactive | 67.8 µM (active) and 54.5 µM (active) and 34.4 µM (active) | 54.5 µM (active) and 43.3 µM (active) | inactive | inactive | 60.4 µM (active) and 30.6 µM (active) and 34.4 µM (active) | – | – | inactive | inactive | inactive | 30.6 µM (active) | – | inactive | inactive | inactive | – |
